Measurements as given in the supplement of paper PMC10849652.
Of roughly 7,900 targets only a part is listed; those with a hit were picked by preference. About 0.6% of all pairs of compound and target were hits. A number with no mark means an inactive call.

How the values were obtained:
Experiment in all cases: log2 fold change, soluble protein after heating vs DMSO (PISA); higher = thermal stabilisation; K562 cells, 10 uM, 30 min; active = over 0.2 and 3.5 SD of the protein, either way, in both replicates (recomputed)
IRAK-1-4 Inhibitor I = compound: C1COCCN1CCN2C3=CC=CC=C3N=C2NC(=O)C4=CC(=CC=C4)[N+](=O)[O-] [IRAK-1-4 Inhibitor I]
In short: (§1)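 Soluble protein was defined as the supernatant after 21,000xg for 90 min. It came from K562 cells at 2×10^6 cells/mL given 10 μM compound for 30 min, heated in aliquots for 3 min across 48°C-58°C, pooled, and extracted in PBS with 0.5% NP-40 at 4°C, and was quantified by TMTpro 16plex LC-MS/MS with equalised channel sums. Thermal stability against control samples, from duplicates, is reported as log2 fold change.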

ibrutinib = compound: C=CC(=O)N1CCC[C@@H](n2nc(-c3ccc(Oc4ccccc4)cc3)c3c(N)ncnc32)C1 [ibrutinib]
In short: as §1

[1] = compound: CC(=O)c1cnc2ccc(-c3cc(Cl)c(O)c(Cl)c3)nc2c1N[C@H]1CC[C@H](CN(C)C)CC1
In short: as §1

ralimetinib = compound: CC(C)(C)Cn1c(N)nc2ccc(-c3[nH]c(C(C)(C)C)nc3-c3ccc(F)cc3)nc21 [ralimetinib]
In short: as §1

[2] = compound: CC(C)(O)CC(=O)NCCn1ccc2ncnc(Nc3ccc(Oc4cccc(C(F)(F)F)c4)c(Cl)c3)c21
In short: as §1

[3] = compound: CC(C)C1=C2N=C(C=C(N2N=C1)NCC3=CC=CC=C3)NCCCCCCN
In short: as §1

[4] = compound: CC(C)C[C@@H](C=O)NC(=O)[C@H](CC(C)C)NC(=O)[C@H](CC(C)C)NC(=O)OCc1ccccc1
In short: as §1

pinometostat = compound: CC(C)N(C[C@H]1O[C@@H](n2cnc3c(N)ncnc32)[C@H](O)[C@@H]1O)[C@H]1C[C@@H](CCc2nc3cc(C(C)(C)C)ccc3[nH]2)C1 [pinometostat]
In short: as §1

[5] = compound: CC1=C(C(CC(=O)N1)C2=CC=C(C=C2)C(F)(F)F)C(=O)NC3=C(C=C4C(=C3)C=NN4)F
In short: as §1

[6] = compound: CC1=C(C2=C(C=C1)C(=O)C3=CC=CC=C3N2CCCN)C
In short: as §1

[7] = compound: CC1=C(C=C(C=C1)NC(=O)C2=CC(=CC=C2)C(C)(C)C#N)NC3=CC4=C(C=C3)N=CN(C4=O)C
In short: as §1

[8] = compound: CC1=C(C=C(C=C1)NC(=O)C2=CC(=CC=C2)N(C)C)NC(=O)C3=CC=C(C=C3)O
In short: as §1

[9] = compound: CC1=CC=C(C=C1)SC2=C3C=C(SC3=CN=C2)C(=O)N
In short: as §1

[10] = compound: CC1=NC(=CC=C1)C2=C(N=C(N2)C(C)(C)C)C3=CC4=NC=CN=C4C=C3
In short: as §1

Nexturastat A = compound: CCCCN(Cc1ccc(C(=O)NO)cc1)C(=O)Nc1ccccc1 [Nexturastat A]
In short: as §1

vemurafenib = compound: CCCS(=O)(=O)Nc1ccc(F)c(C(=O)c2c[nH]c3ncc(-c4ccc(Cl)cc4)cc23)c1F [vemurafenib]
In short: as §1

[11] = compound: CCCS(=O)(=O)Nc1ccc(F)c(C(=O)c2c[nH]c3ncc(Cl)cc23)c1F
In short: as §1

[12] = compound: CCCc1cc(C)[nH]c(=O)c1CNC(=O)c1cc(-c2ccnc(N3CCN(C)CC3)c2)cc2c1cnn2C(C)C
In short: as §1

givinostat = compound: CCN(CC)Cc1ccc2cc(COC(=O)Nc3ccc(C(=O)NO)cc3)ccc2c1 [givinostat]
In short: as §1

barasertib = compound: CCN(CCCOc1ccc2c(Nc3cc(CC(=O)Nc4cccc(F)c4)[nH]n3)ncnc2c1)CCOP(=O)(O)O [barasertib]
In short: as §1

Sequence of UniProt O43615 (O43615 whole entry, looked up): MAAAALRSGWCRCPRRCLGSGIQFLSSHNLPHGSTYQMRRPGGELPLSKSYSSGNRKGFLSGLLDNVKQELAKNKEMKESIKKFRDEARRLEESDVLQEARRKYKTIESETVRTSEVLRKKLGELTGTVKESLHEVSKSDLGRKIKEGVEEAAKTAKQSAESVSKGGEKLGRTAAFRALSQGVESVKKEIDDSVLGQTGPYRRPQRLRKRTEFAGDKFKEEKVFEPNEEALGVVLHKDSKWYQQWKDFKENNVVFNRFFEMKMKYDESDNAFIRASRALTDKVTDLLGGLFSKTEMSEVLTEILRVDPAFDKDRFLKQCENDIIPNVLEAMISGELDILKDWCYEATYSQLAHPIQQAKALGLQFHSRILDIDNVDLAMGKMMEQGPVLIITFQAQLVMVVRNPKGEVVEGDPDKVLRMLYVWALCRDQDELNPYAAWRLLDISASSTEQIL
Sequence of UniProt Q6YHU6 (Q6YHU6 whole entry, looked up): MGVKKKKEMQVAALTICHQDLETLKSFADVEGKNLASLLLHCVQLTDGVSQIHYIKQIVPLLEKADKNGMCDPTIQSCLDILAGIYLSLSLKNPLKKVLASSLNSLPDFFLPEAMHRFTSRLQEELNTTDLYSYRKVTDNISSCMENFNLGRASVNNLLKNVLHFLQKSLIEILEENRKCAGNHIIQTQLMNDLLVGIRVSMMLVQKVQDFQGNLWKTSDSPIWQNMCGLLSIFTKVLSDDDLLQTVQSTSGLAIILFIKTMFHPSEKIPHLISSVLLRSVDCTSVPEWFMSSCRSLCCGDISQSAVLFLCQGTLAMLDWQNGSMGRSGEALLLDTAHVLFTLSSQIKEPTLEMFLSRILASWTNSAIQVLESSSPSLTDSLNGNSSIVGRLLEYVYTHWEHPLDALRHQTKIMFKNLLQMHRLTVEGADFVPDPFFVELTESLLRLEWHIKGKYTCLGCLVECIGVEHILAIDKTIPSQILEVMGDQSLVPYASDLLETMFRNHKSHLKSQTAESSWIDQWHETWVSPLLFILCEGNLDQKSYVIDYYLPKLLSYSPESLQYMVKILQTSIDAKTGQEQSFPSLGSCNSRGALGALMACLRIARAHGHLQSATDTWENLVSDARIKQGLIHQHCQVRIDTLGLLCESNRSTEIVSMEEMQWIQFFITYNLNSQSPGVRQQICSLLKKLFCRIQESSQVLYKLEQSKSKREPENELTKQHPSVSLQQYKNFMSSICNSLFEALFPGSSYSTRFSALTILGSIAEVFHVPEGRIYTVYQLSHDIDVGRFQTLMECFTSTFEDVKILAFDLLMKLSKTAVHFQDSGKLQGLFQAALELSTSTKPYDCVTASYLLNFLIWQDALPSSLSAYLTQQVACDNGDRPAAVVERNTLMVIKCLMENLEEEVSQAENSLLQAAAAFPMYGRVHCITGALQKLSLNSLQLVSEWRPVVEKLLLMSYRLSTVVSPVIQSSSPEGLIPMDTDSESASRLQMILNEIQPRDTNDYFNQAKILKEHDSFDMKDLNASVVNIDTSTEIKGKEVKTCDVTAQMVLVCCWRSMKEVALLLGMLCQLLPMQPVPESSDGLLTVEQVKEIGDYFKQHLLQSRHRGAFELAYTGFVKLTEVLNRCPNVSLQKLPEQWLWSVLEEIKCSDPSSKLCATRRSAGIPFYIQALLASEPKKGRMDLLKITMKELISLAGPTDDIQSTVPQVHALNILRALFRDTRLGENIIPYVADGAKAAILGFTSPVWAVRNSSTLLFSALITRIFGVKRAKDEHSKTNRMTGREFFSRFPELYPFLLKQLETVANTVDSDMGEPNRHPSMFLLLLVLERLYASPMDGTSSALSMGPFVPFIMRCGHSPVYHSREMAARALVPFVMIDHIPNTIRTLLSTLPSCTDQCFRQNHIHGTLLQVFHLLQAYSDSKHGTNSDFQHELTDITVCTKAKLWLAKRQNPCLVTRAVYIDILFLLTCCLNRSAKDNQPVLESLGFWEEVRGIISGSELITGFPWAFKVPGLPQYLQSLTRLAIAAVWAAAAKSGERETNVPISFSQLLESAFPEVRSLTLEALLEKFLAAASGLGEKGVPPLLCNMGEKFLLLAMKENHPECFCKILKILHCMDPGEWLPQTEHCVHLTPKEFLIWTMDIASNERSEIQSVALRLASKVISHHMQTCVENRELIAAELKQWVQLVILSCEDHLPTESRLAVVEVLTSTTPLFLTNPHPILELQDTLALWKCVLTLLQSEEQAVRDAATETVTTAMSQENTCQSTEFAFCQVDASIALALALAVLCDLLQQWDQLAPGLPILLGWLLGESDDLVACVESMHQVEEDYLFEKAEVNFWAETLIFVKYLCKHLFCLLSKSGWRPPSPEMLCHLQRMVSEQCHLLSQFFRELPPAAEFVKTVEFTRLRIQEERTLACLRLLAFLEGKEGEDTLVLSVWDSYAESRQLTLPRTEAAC
Sequence of UniProt Q9BZJ4 (Q9BZJ4 whole entry, looked up): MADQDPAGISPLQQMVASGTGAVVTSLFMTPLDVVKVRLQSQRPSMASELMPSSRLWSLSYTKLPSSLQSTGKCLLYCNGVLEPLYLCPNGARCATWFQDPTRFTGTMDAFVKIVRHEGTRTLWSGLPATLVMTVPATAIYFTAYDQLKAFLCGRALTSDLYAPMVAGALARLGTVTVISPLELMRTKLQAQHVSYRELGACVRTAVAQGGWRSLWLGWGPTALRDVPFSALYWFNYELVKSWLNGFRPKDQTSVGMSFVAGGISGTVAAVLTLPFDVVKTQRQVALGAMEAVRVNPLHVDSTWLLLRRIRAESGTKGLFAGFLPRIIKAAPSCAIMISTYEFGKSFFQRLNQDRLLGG
Sequence of UniProt Q9UHD2 (Q9UHD2 whole entry, looked up): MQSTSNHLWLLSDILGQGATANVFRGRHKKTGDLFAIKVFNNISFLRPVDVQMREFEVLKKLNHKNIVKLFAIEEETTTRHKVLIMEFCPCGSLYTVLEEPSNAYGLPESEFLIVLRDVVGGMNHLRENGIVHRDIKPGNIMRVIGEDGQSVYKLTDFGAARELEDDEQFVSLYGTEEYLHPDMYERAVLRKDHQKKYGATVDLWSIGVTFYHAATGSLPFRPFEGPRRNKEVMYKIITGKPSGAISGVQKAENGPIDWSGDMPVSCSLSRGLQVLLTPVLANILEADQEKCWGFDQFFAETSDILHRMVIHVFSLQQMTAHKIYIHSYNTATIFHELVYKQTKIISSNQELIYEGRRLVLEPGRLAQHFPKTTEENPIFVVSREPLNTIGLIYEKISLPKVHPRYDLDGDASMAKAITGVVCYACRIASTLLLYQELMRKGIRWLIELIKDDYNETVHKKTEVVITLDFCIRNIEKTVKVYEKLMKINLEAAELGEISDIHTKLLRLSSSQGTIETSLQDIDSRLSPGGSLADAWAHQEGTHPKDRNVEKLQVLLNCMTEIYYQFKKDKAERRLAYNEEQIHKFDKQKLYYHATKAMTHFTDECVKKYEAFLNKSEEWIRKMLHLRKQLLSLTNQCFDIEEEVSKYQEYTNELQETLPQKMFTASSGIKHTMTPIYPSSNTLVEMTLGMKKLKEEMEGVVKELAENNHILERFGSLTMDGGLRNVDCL
Sequence of UniProt Q01130 (Q01130 whole entry, looked up): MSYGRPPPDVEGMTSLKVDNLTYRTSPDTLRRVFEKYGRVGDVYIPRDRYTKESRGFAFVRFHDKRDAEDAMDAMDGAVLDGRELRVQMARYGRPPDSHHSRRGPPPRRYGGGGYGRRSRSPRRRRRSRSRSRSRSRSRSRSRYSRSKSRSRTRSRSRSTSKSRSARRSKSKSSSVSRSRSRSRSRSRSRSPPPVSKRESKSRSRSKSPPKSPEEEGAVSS
Sequence of UniProt Q9BSF4 (Q9BSF4 whole entry, looked up): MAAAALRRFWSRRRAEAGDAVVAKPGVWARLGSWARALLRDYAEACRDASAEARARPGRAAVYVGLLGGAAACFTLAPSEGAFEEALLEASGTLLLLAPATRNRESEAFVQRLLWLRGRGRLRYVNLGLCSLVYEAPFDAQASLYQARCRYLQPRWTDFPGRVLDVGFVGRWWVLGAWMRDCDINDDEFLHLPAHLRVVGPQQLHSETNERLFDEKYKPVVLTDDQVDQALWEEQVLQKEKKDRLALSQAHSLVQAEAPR
Sequence of UniProt P30626 (P30626 whole entry, looked up): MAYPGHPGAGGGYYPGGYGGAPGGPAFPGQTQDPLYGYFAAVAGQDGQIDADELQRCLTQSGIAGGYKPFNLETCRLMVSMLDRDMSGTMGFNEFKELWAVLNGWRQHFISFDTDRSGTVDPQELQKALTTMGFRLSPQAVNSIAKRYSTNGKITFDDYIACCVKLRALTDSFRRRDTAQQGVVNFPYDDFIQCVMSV
Sequence of UniProt Q08170 (Q08170 whole entry, looked up): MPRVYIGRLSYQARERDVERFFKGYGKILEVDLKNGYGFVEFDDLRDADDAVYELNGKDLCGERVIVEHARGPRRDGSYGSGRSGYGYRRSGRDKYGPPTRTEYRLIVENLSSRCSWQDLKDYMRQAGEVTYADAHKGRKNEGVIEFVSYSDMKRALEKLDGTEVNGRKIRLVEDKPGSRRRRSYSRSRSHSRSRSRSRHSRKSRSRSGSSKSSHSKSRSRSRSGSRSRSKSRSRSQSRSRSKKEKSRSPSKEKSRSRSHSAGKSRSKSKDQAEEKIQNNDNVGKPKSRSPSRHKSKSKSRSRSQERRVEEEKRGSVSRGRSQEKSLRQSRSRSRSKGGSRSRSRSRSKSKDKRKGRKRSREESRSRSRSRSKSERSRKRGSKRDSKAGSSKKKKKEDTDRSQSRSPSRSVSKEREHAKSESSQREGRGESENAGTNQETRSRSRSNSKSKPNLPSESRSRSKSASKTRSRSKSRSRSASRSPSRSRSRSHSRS
Sequence of UniProt P55061 (P55061 whole entry, looked up): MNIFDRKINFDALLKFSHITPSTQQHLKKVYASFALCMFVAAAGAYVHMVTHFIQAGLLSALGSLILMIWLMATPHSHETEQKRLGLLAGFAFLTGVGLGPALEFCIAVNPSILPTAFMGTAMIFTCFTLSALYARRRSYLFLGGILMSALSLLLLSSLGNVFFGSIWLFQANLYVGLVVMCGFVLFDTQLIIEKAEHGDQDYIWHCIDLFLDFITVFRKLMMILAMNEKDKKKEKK

Row | Target | log2 fold change (IRAK-1-4 Inhibitor I) | log2 fold change (ibrutinib) | log2 fold change [1] | log2 fold change (ralimetinib) | log2 fold change [2] | log2 fold change [3] | log2 fold change [4] | log2 fold change (pinometostat) | log2 fold change [5] | log2 fold change [6] | log2 fold change [7] | log2 fold change [8] | log2 fold change [9] | log2 fold change [10] | log2 fold change (Nexturastat A) | log2 fold change (vemurafenib) | log2 fold change [11] | log2 fold change [12] | log2 fold change (givinostat) | log2 fold change (barasertib)
1 | SRI (UniProt P30626) | -0.017 | -0.032 | -0.014 | -0.039 | -0.108 | 0.026 | -0.048 | -0.036 | 0.069 | 0.201 | 0.035 | -0.092 | 0.094 | 0.037 | -0.073 | 0.092 | 0.045 | -0.055 | -0.03 | 0.107
2 | THADA (UniProt Q6YHU6) | 0.007 | -0.026 | -0.062 | 0.053 | -0.166 | -0.225 | -0.071 | 0.016 | -0.05 | -0.047 | 0.03 | -0.038 | 0.019 | -0.01 | -0.021 | 0.038 | 0.06 | 0.039 | -0.006 | 0.07
3 | SMPD4 isoform 4 (UniProt Q9NXE4) | -0.034 | -0.044 | 0.12 | -0.072 | -0.095 | -0.279 (active) | 0.005 | -0.002 | -0.019 | 0.038 | 0.022 | -0.011 | 0.075 | 0.112 | 0.075 | 0.02 | 0.058 | -0.034 | 0.066 | 0.13
4 | STK26 (UniProt Q9P289) | 0.03 | -0.272 (active) | -0.344 (active) | -0.022 | -0.081 | -0.071 | 0.03 | -0.019 | 0.022 | -0.07 | -0.083 | -0.037 | 0.068 | 0.015 | 0.044 | -0.04 | -0.03 | 0.014 | 0.086 | 0.08
5 | TIMM29 (UniProt Q9BSF4) | -0.202 | 0.024 | -0.014 | -0.101 | 0.008 | 0.071 | -0.031 | 0.444 (active) | -0.004 | -0.052 | -0.007 | -0.015 | -0.023 | -0.102 | -0.037 | -0.031 | 0.033 | 0 | 0.014 | 0.004
6 | STEAP3 isoform 2 (UniProt Q658P3) | -0.002 | -0.005 | -0.067 | 0.013 | -0.087 | -0.011 | 0.032 | 0.043 | 0.019 | 0.044 | -0.009 | 0.015 | 0.008 | -0.003 | -0.05 | -0.027 | 0.007 | -0.025 | 0.005 | -0.004
7 | TIMM44 (UniProt O43615) | 0.066 | -0.061 | -0.065 | -0.039 | -0.171 | -0.399 (active) | 0.006 | -0.004 | 0.028 | 0.022 | 0.048 | -0.028 | 0.091 | 0.074 | -0.052 | -0.002 | 0.12 | -0.096 | -0.013 | 0.055
8 | SLC25A39 (UniProt Q9BZJ4) | 0.037 | 0.032 | 0.068 | -0.035 | -0.112 | -0.673 (active) | 0.035 | 0.294 | -0.129 | -0.11 | -0.029 | 0.011 | 0.207 | 0.129 | -0.037 | -0.019 | -0.048 | -0.133 | -0.092 | 0.088
9 | SUPT5H (UniProt O00267) | -0.009 | -0.068 | 0.066 | -0.009 | -0.065 | -0.046 | 0.013 | -0.017 | -0.035 | -0.08 | 0.004 | -0.054 | 0.006 | 0.013 | -0.067 | 0.008 | 0.068 | -0.028 | 0.035 | 0.04
10 | TMBIM6 isoform 2 (UniProt P55061) | 0.023 | 0.001 | 0.004 | -0.208 | -0.437 (active) | -0.521 (active) | 0.135 | 0.017 | 0.003 | -0.075 | -0.05 | 0.045 | 0.04 | -0.016 | -0.005 | -0.121 | 0.048 | 0.619 | 0.072 | 0.019
11 | SRSF2 (UniProt Q01130) | -0.069 | 0.016 | -0.073 | 0.01 | 0.055 | 0.03 | 0.09 | 0.022 | 0.02 | -0.02 | -0.023 | 0.053 | -0.033 | -0.032 | 0.036 | -0.046 | -0.025 | -0.023 | 0.005 | -0.007
12 | STXBP2 isoform 3 (UniProt Q15833) | -0.11 | -0.057 | -0.021 | 0.172 | -0.065 | -0.364 (active) | 0.147 | 0.189 | 0.023 | 0.025 | 0 | -0.042 | 0.036 | -0.017 | 0.128 | 0.155 | 0.032 | 0.063 | 0.125 | 0.068
13 | SPAST (UniProt Q9UBP0) | 0.054 | -0.015 | -0.073 | 0.015 | -0.157 | -0.063 | 0.013 | 0.002 | -0.019 | 0.114 | -0.032 | -0.05 | 0.049 | 0.029 | -0.047 | 0.068 | 0.021 | 0.062 | 0.074 | 0.045
14 | SRSF4 (UniProt Q08170) | -0.306 | 0.069 | -0.261 | 0.125 | 0.088 | -0.174 | 0.019 | 0.126 | -0.009 | -0.379 | 0.042 | -0.001 | -0.067 | -0.032 | 0.074 | -0.027 | 0.017 | 0.224 | 0.052 | -0.064
15 | TBK1 (UniProt Q9UHD2) | -0.046 | -0.019 | -0.162 | 0.024 | -0.067 | -0.208 | 0.046 | 0.087 | 0.028 | -0.091 | -0.018 | -0.03 | 0.019 | -0.007 | 0.163 | -0.012 | 0.089 | 0.083 | 0.065 | 0.028
